Results on 68 compounds are retold here after PubChem BioAssay AID1745850 (National Center for Advancing Translational Sciences (NCATS), 2022).

Each structure is given as a SMILES string. Among all 2,100 compounds or so, about 260 (12%) were called active. Inconclusive results (about 58%) are left out. The call rests on the fitted dose curve; in most records, active means well fitted cell-killing curve with a large enough effect; inconclusive means small, poorly fitted or top-dose-only effect, or effect the other way; inactive means flat fitted curve, though single readings scatter. This is one part of the list.
Potency means the concentration at half of the fitted maximal effect.

The nature of this assay: Viability Counterscreen for Confirmatory qHTS for Inhibitors of ATXN expression. Further: nearly all actives have a fitted effect of over 50% in size. Conditions: HEK-293 ATXN2-luc cells viability, CellTiter-Fluor, 24 h; activity change, negative = cytotoxicity: at the top concentration. In outline: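 Cells with an ATXN2-luciferase reporter were dosed in a dilution series for 24 h at 37 degrees C. Viability was read first with Gly-Phe-AFC at 25 uM final (fluorescence, ex 405/em 540), then SteadyGlo luminescence. Medium-only wells defined 100% inhibition.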
Background: A counterscreen serves to expose hits that act by an unwanted route or on another target.
Regarding `CCCCNCCCOc1cccc(Cl)c1Cl`, the “activity change, negative = cytotoxicity” value was -20.9% [at 57.5 µM] (inactive).
As for `Cc1ccc2nc(NNC(=O)c3ccc(S(=O)(=O)N4CCc5ccccc5C4)cc3)sc2c1`, the Potency was 10 µM (active).
For the compound `CCC(=O)OC1(C(C)=O)CCC2C3CCC4=CC(=O)CCC4(C)C3CCC21C` (stereo not drawn), the “activity change, negative = cytotoxicity” value was -8.08% [at 57.5 µM] (inactive).
For `Cn1nccc1C(=O)N1CCCC(C(=O)c2cccc3ccccc23)C1` (stereo not drawn), the “activity change, negative = cytotoxicity” value is -20.1% [at 57.5 µM] (inactive).
`Cc1ccc(Nc2c(-c3ccccn3)nc3cc(C)ccn23)cc1`: the Potency was 10 µM (active).
In the case of `Cc1cc(C)c(C)c(OC(=O)c2sc(Cl)nc2C)c1`, the Potency was 28.2 µM (active).
In the case of `COc1ccc2c(c1)CC(N1CCN(C)CC1)c1cc(OC)ccc1S2` (stereo not drawn), the Potency is 28.2 µM (active).
In the case of `COc1ccc(/C=C2\CN(Cc3ccccc3)C/C(=C\c3ccc(OC)c(O)c3)C2=O)cc1O`, the Potency is 12.6 µM (active).
For the compound `COc1cc(C#Cc2c(-c3cncn3C)n(C)c3ccc(-c4cnc(N5CCOCC5)nc4)cc23)cc(OC)c1`, the “activity change, negative = cytotoxicity” value was 5.72% (inactive).
On the same count and under the same terms, the value for `CC(=O)c1ccc(N2CCN(CC(O)COC(c3ccccc3)c3ccccc3)CC2)cc1` (stereo not drawn) was -7.3% (inactive).
As for `Cc1ccc(CN(C)C(=O)CN2C(=O)NC(c3ccccc3)(c3ccccc3)C2=O)c(C)c1`, the “activity change, negative = cytotoxicity” value was -19.4% (inactive).
On the same count and under the same terms, for `Cc1ccc2[nH]c(O)c(N=NC(=O)C3CC3c3ccccc3)c2c1Br` (stereo not drawn) the value was -17.7% (inactive).
In the case of `Cc1ccc(-c2nc3ccc(Cl)cn3c2CC(C)(C)C)cc1`, the “activity change, negative = cytotoxicity” value is -3.49% (inactive).
For the compound `O=C1/C(=C/c2ccncc2)CCC/C1=C\c1ccncc1`, the Potency is 10 µM (active).
For the compound `CN1CCC(N(C)C(=O)c2ccc(Cl)c(S(=O)(=O)N3CCc4ccccc43)c2)CC1`, the “activity change, negative = cytotoxicity” value was -25.1% [at 57.5 µM] (inactive).
Same read-out and setting: for `CC(=O)c1cccc(-c2ccnc3c2CC(C(=O)Nc2ccc(F)c(Cl)c2)O3)c1` (stereo not drawn) the value was -26.8% (inactive); for `COc1cc(C#Cc2c(-c3cncn3C)n(C)c3ccc(-c4ccc(CN5CCOCC5)cc4)cc23)cc(OC)c1`, 5.73% (inactive).
Regarding `Cn1c(N)c(C(=O)Nc2ccc(-c3ccccc3)cc2)sc1=S`, the “activity change, negative = cytotoxicity” value was -20.9% [at 57.5 µM] (inactive).
With `CC(=O)c1sc(NC(=O)c2cc(-c3ccccc3)nn2-c2ccccc2)nc1C`, the “activity change, negative = cytotoxicity” value is -12% (inactive).
Consider `Cc1cccc(/C=N/NC(=O)c2c(-c3ccccc3)noc2C)c1O`, for which the “activity change, negative = cytotoxicity” value is -17.6% (inactive).
Turning to `COc1ccc(C2CC(c3cccc(Br)c3)=NN2c2ccc(S(N)(=O)=O)cc2)cc1` (stereo not drawn), the “activity change, negative = cytotoxicity” value was -13.6% [at 57.5 µM] (inactive).
`CC(C)(C)c1ccc(OCCn2nc(C(=O)O)c3ccccc3c2=O)cc1`: the “activity change, negative = cytotoxicity” value was -26.5% [at 57.5 µM] (inactive).
Same read-out and setting: the value for `O=C(c1cc(COc2cccc(C(F)(F)F)c2)on1)N1CCC(c2ccncc2)CC1` was -15.7% (inactive); that for `O=C(CCc1ccccc1)N/N=C/c1cc(Br)ccc1O` was -17.3% (inactive).
`O=C(c1ccco1)N1CCN(c2ccnc3cc(Cl)ccc23)CC1`: the “activity change, negative = cytotoxicity” value is -8.67% [at 57.5 µM] (inactive).
Take `OCCN1CCN(C(=S)c2ccc(-c3ccccc3)cc2)CC1`: the “activity change, negative = cytotoxicity” value is -13% [at 57.5 µM] (inactive).
Consider `O=C(CNC(=O)c1ccccc1O)N/N=C/c1cc(Br)ccc1OC(=O)/C=C/c1ccco1`, for which the “activity change, negative = cytotoxicity” value was -4.41% (inactive).
For the compound `Cc1cc(O)c(C(C)C)cc1N=Cc1ccccc1[N+](=O)[O-]`, the “activity change, negative = cytotoxicity” value was -7.78% [at 57.5 µM] (inactive).
As for `O=C(CNC(=O)c1ccccc1Br)N/N=C/c1cc(Br)ccc1O`, the “activity change, negative = cytotoxicity” value was -2.53% (inactive).
Same read-out and setting: the value for `O=C(NCCc1csc(-c2ccc(Cl)cc2)n1)c1ccco1` was -29% [at 57.5 µM] (inactive).
With `Cc1ccc(Sc2nnc(Cc3ccccc3)c3ccccc23)cc1`, the “activity change, negative = cytotoxicity” value was -20.7% [at 57.5 µM] (inactive).
In the case of `CCN(CC)CCCNc1nc2ccccc2c2nc(-c3ccncc3)nn12`, the Potency is 25.1 µM (active).
Regarding `Cc1cc(/C=N/n2cnnc2)c(C)n1-c1ccc(OCc2ccc(Cl)cc2Cl)cc1`, the Potency is 28.2 µM (active).
Take `CCc1ccc(-n2cc(-c3ccc(F)cc3)[n+]3c2SCCC3)cc1`: the “activity change, negative = cytotoxicity” value is -20.7% [at 57.5 µM] (inactive).
For the compound `COc1ccc(O)c(/C=N/NC(=O)CSc2nnc(C)n2-c2ccccc2)c1`, the “activity change, negative = cytotoxicity” value is -23.6% (inactive).
Same read-out and setting: for `Fc1ccc2[nH]c3c(NCc4ccccc4)ncnc3c2c1` the value was -21.4% (inactive).
`COc1ccc2c(Cl)c(C(=O)NN)sc2c1`: the “activity change, negative = cytotoxicity” value is 8.74% (inactive).
The same measure, in the same setting: for `Cc1cc(C(=O)N/N=C/c2cc(Br)ccc2OC(=O)c2ccccc2)n[nH]1` the value was -18.4% (inactive); for `O=C(C1CCC(CNS(=O)(=O)c2cccs2)CC1)N1CCN(c2ccc(F)cc2)CC1` (stereo not drawn), -23% (inactive).
Take `COc1ccc(-c2c[n+]3c4n2CCCCC4=C(c2ccc(Br)cc2)C3)cc1`: the “activity change, negative = cytotoxicity” value is -28.7% (inactive).
The same measure, in the same setting: the value for `CCCc1nc(NC2CCCCC2)c(C#N)c2c1COC(C)(C)C2` was 4.08% (inactive).
`CCN(CC)c1nc(-c2ccccn2)nc(-c2ccccc2)c1C#N`: the Potency is 8.91 µM (active).
Consider `COc1cccc(C(NC(C)=O)c2ccc3cccnc3c2O)c1` (stereo not drawn), for which the Potency is 8.91 µM (active).
Same read-out and setting: the value for `CCN1C(=O)/C(=C/c2nc3ccccc3c(=O)n2-c2ccccc2)c2ccccc21` was 25.1 µM (active).
On to `O=C(N/N=C\c1ccc([N+](=O)[O-])s1)c1cncc(Br)c1`, for which the Potency was 11.2 µM (active).
For `O=[N+]([O-])c1ccc(/C=N/N=C/c2ccc([N+](=O)[O-])o2)o1`, the Potency was 7.94 µM (active).
`CCCNC(=O)c1ccc2c(=O)c(O)c(-c3cccc(Br)c3)[nH]c2c1`: the “activity change, negative = cytotoxicity” value was -22.2% [at 57.5 µM] (inactive).
`O=c1c(Cc2ccccc2)c(O)nc2n1CCS2`: the “activity change, negative = cytotoxicity” value was -11.8% [at 57.5 µM] (inactive).
On to `[O-][n+]1c2ccccc2cc2ccccc21`, for which the “activity change, negative = cytotoxicity” value was -11.2% [at 57.5 µM] (inactive).
Still for that read-out and setting: the value for `CN(C)CCCN(C(=O)c1ccco1)c1nc2cc3c(cc2s1)OCO3` was -18.9% [at 57.5 µM] (inactive); that for `O=C(N/N=C/c1ccccc1O)c1cccc(C(F)(F)F)c1` was -7.41% (inactive); that for `OC1(c2ccc(Cl)cc2)CCN(Cc2c[nH]c3ccccc23)CC1` was -15.6% (inactive).
Still for that read-out and setting: for `O=[N+]([O-])c1ccc(C[n+]2cccc3ccc4cccnc4c32)cc1` the value was -4.61% (inactive); for `COc1ccc(C(=O)NC(=C(Cl)Cl)S(=O)(=O)c2ccc(C)cc2)cc1`, -18% (inactive).
Turning to `COc1ccccc1-c1ccc2c(c1)C(C)(Cc1cccc(F)c1)C(=O)N2` (stereo not drawn), the “activity change, negative = cytotoxicity” value is -27.1% [at 57.5 µM] (inactive).
Still for that read-out and setting: the value for `Cc1ccc(C(=O)N/N=C/c2nc3ccccc3n2C)cc1` was -26.8% [at 57.5 µM] (inactive).
Regarding `N=c1n(CCN2CCCCC2)c2ccccc2n1CC(O)c1ccc(Cl)c(Cl)c1` (stereo not drawn), the Potency was 25.1 µM (active).
Turning to `CC1(C)CC(N2CCN(Cc3ccccc3)CC2)=CC(=[N+]2CCCCC2)C1`, the “activity change, negative = cytotoxicity” value is -29.1% [at 57.5 µM] (inactive).
Consider `CC(=O)Nc1cc(-c2ccc(C(=O)NC3CC3)cc2)cn2c(-c3cccc(C(C)=O)c3)cnc12`, for which the “activity change, negative = cytotoxicity” value is -20.7% [at 57.5 µM] (inactive).
Turning to `CCN(CC)S(=O)(=O)c1ccc(NC(=O)Nc2cccc(C(F)(F)F)c2)cc1`, the “activity change, negative = cytotoxicity” value is -22.7% (inactive).
Consider `Cc1ccc(CN2CC(C(=O)Nc3ncc(C)s3)CC2=O)cc1` (stereo not drawn), for which the “activity change, negative = cytotoxicity” value is -7.83% (inactive).
On the same count and under the same terms, the value for `CCCCC(=O)NC(c1ccc(Cl)cc1Cl)c1ccc2cccnc2c1O` (stereo not drawn) was -18.5% (inactive); that for `NS(=O)(=O)c1ccc(CCNC(=O)COC(=O)/C=C/c2cc(Br)ccc2F)cc1` was 4.96% (inactive).
With `CCC(C)(C)c1ccc(Oc2ccc(N)cc2)cc1`, the “activity change, negative = cytotoxicity” value is -9.83% [at 57.5 µM] (inactive).
As to `O=[N+]([O-])c1ccc(O)c(/C=N/Nc2ncnc3c2cnn3-c2ccccc2)c1`, the Potency was 12.6 µM (active).
Turning to `Clc1ccc(SCc2cc(N3CCOCC3)nc(-c3ccccn3)n2)cc1`, the Potency is 10 µM (active).
`COc1ccc(-c2cc(CNc3nc(NC(C)C)nc4cc(-c5ccccc5)sc34)on2)cc1`: the Potency is 22.4 µM (active).
Regarding `Cn1c2c(c(=O)[nH]c1=O)C(c1cccc(O)c1)C1=C(N2)c2ccccc2C1=O` (stereo not drawn), the Potency is 22.4 µM (active).
